Several values for one entry are separate records, joined by “and”; a condition that tells them apart may be missing. Identical values can stand only once. Results filed as inconclusive are left out. The source holds several records for some structures; these can differ, active in one and inactive in another. Activity calls are given as the source filed them. Unless noted, calls follow the shape of the dose curve; as a rule, active = well fitted curve in the direction sought with a large enough effect in the repeat runs; inconclusive = weak or mixed curves; inactive = no such curve, though single readings can be large; an effect the other way counts as inactive or inconclusive.
Assays:
[1] = qHTS RealTime-Glo MT Cell Viability Assay in HepG2 cells - 24 hour (AID 1224867); also: nearly all actives have a fitted effect of over 50% in size
In short: (§1)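 HepG2 suspension premixed with RealTime-Glo reagents is plated at 600 cells per well and left 5 h at 37 C/5% CO2. Compounds in DMSO then go in, and bioluminescence reflecting viable cell number is recorded over 40 h.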

[2] = qHTS RealTime-Glo MT Cell Viability Assay in HEK293 cells - 32 hour (AID 1224868); also: nearly all actives have a fitted effect of over 50% in size; also: potency is read from the fitted curve at half-maximal effect
In short: (§2)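 Reads taken at 0, 8, 16, 24, 32 and 40 h from the same wells. HEK293 cells (600/well) carried RealTime-Glo reagents from seeding, with compound added after a 5 h settle at 37 C.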

[3] = A CellTox Green Cytotoxicity Assay to monitor cytotoxicity in HEK293 cells - 0 hour (AID 1224869); also: nearly all actives have a fitted effect of over 50% in size
In short: (§3)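 Read-out: fluorescence of a cell-impermeant cyanine dye staining DNA of dead cells, proportional to cytotoxicity. HEK293, 600 cells/well with reagent, compound (23 nL DMSO) added after 5 h; reads at 0, 8, 16, 24, 32, 40 h.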

[4] = qHTS RealTime-Glo MT Cell Viability Assay in HepG2 cells - 40 hour (AID 1224870); also: nearly all actives have a fitted effect of over 50% in size
In short: (§4)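 HepG2 cells (600/well) mixed with RealTime-Glo MT reagent, settled 5 h at 37 C/5% CO2 before compound addition. Nonlytic NanoLuc luminescence from viable-cell prosubstrate reduction read repeatedly during 40 h treatment at 37 C.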

[5] = A CellTox Green Cytotoxicity Assay to monitor cytotoxicity in HEK293 cells - 40 hour (AID 1224871); also: nearly all actives have a fitted effect of over 45% in size
In short: as §3

[6] = qHTS RealTime-Glo MT Cell Viability Assay in HEK293 cells - 16 hour (AID 1224872)
In short: as §2

[7] = qHTS RealTime-Glo MT Cell Viability Assay in HepG2 cells - 8 hour (AID 1224873); also: nearly all actives have a fitted effect of over 55% in size
In short: as §4

[8] = qHTS RealTime-Glo MT Cell Viability Assay in HEK293 cells - 40 hour (AID 1224874); details: RealTime-Glo luminescence; max response: stronger effect = lower value; also: nearly all actives have a fitted effect of over 50% in size
In short: (§5)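 Luminescence readout at each listed time point; HEK293, 600 cells/well, RealTime-Glo MT reagent added with cells; compounds pinned (23 nL in DMSO) after 5 h at 37 C; continuous culture at 37 C.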

[9] = A CellTox Green Cytotoxicity Assay to monitor cytotoxicity in HEK293 cells - 24 hour (AID 1224875); also: nearly all actives have a fitted effect of over 45% in size
In short: as §3

[10] = A CellTox Green Cytotoxicity Assay to monitor cytotoxicity in HepG2 cells - 16 hour (AID 1224876); also: nearly all actives have a fitted effect of over 45% in size
In short: (§6)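 HepG2, 600 cells/well premixed w/ CellTox Green; 5 h settle, 37 C/5% CO2; pintool cpd add (DMSO); 37 C, 40 h; fluorescence read at 0, 8, 16, 24, 32, 40 h.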

[11] = qHTS RealTime-Glo MT Cell Viability Assay in HepG2 cells - 32 hour (AID 1224877); also: nearly all actives have a fitted effect of over 55% in size
In short: as §1

[12] = A CellTox Green Cytotoxicity Assay to monitor cytotoxicity in HepG2 cells - 24 hour (AID 1224878); also: nearly all actives have a fitted effect of over 45% in size
In short: as §6

[13] = A CellTox Green Cytotoxicity Assay to monitor cytotoxicity in HepG2 cells - 40 hour (AID 1224879); also: nearly all actives have a fitted effect of over 40% in size
In short: as §6

[14] = A CellTox Green Cytotoxicity Assay to monitor cytotoxicity in HEK293 cells - 32 hour (AID 1224881); also: nearly all actives have a fitted effect of over 40% in size
In short: as §3

[15] = A CellTox Green Cytotoxicity Assay to monitor cytotoxicity in HepG2 cells - 0 hour (AID 1224882); also: nearly all actives have a fitted effect of over 35% in size
In short: as §6

[16] = A CellTox Green Cytotoxicity Assay to monitor cytotoxicity in HepG2 cells - 32 hour (AID 1224883); also: nearly all actives have a fitted effect of over 50% in size
In short: as §6

[17] = A CellTox Green Cytotoxicity Assay to monitor cytotoxicity in HEK293 cells - 8 hour (AID 1224884); also: nearly all actives have a fitted effect of over 35% in size
In short: as §3

[18] = qHTS RealTime-Glo MT Cell Viability Assay in HEK293 cells - 0 hour (AID 1224880)
In short: as §5

[19] = qHTS assay to identify small molecule agonists of the estrogen related receptor (ERR) signaling pathway from Tox21 library (AID 1224849; calls by dose curve; also: nearly all actives have a fitted effect of over 15% in size); details: ERR reporter cell line, ONE-Glo luciferase, 18 h
In short: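 Luminescence readout (ONE-Glo, 30 min RT) after 18 h compound exposure at 37 C of NTP-supplied ERR reporter cells; cells were plated 6 h before compound addition by pin tool.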

[20] = qHTS assay to identify small molecule antagonists of the estrogen related receptor (ERR) signaling pathway from Tox21 library (AID 1224848); also: nearly all actives have a fitted effect of over 50% in size
In short: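 Quantitative high-throughput format: ERR reporter cells (2,000/well) pre-incubated 6 h, treated 18 h at 37 C with compounds in DMSO alongside positive and negative controls, then read by ONE-Glo luminescence.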
% is scaled to controls: 0 for no effect and ±100 for the full control effect.

O=C1CCCN1
inactive: outcome [1] | Potency [2] | Potency [3] | outcome [4] | Potency [5] | outcome [6] | outcome [7] | max response [8] 1.24% and -5.73% | Potency [9] | Potency [10] | outcome [11] | Potency [12] | Potency [13] | Potency [14] | Potency [15] | Potency [16] | Potency [17]

CC(C)=C[C@@H]1[C@@H](C(=O)OCc2coc(Cc3ccccc3)c2)C1(C)C
inactive: outcome [1] | Potency [2] | Potency [3] | outcome [4] | Potency [5] | outcome [6] | max response [8] -1.11% and 8.33% | Potency [9] | Potency [10] | outcome [11] | Potency [12] | Potency [13] | outcome [18] | Potency [14] | Potency [15] | Potency [16] | Potency [17]

Clc1ccc(Cl)cc1
inactive: outcome [1] | Potency [2] | Potency [3] | outcome [4] | Potency [5] | outcome [6] | outcome [7] | max response [8] 6.61% and 0.839% | Potency [9] | Potency [10] | outcome [11] | Potency [12] | Potency [13] | outcome [18] | Potency [14] | Potency [15] | Potency [16] | Potency [17]

CCCN(CCC)N=O
inactive: outcome [1] | Potency [2] | Potency [3] | outcome [4] | Potency [5] | outcome [6] | outcome [7] | max response [8] -0.648% and 5.21% | Potency [9] | outcome [11] | Potency [12] | Potency [13] | Potency [14] | Potency [15] | Potency [16] | Potency [17]

CCOP(OCC)OCC
inactive: outcome [1] | Potency [2] | Potency [3] | outcome [4] | Potency [5] | outcome [6] | max response [8] 7.3% and 7.34% | Potency [9] | Potency [10] | outcome [11] | Potency [12] | Potency [13] | outcome [18] | Potency [14] | Potency [15] | Potency [16] | Potency [17]

Nc1ccc(Cc2ccc(N)cc2)cc1
inactive: outcome [1] | Potency [2] | Potency [3] | outcome [4] | Potency [5] | outcome [6] | outcome [7] | max response [8] -10.2% | Potency [9] | outcome [11] | Potency [12] | Potency [13] | outcome [18] | Potency [14] | Potency [15] | Potency [16] | Potency [17]

[O-][Cl+2]([O-])O
inactive: outcome [1] | Potency [2] | Potency [3] | outcome [4] | Potency [5] | outcome [6] | max response [8] 11.8% and -2.78% | Potency [9] | Potency [10] | outcome [11] | Potency [12] | Potency [13] | Potency [14] | Potency [15] | Potency [16] | Potency [17]

Cc1cc(Cl)ccc1O
inactive: outcome [1] | Potency [2] | Potency [3] | outcome [4] | Potency [5] | outcome [6] | outcome [7] | max response [8] 4.2% and 2.39% | Potency [9] | Potency [10] | outcome [11] | Potency [12] | Potency [13] | outcome [18] | Potency [14] | Potency [15] | Potency [16] | Potency [17]

O=C(NC(=O)c1c(F)cccc1F)Nc1cc(Cl)c(OC(F)(F)C(F)C(F)(F)F)cc1Cl (stereo not given)
12.3 µM (active) and inactive: Potency [2]
inactive: activity change, positive = activation ([19]; at 42.5 µM (top of the series)) -26% | activity change, positive = activation ([19]; at 92.4 µM (top of the series)) -26.5% | outcome [1] | Potency [3] | outcome [4] | Potency [5] | outcome [6] | max response [8] -33.5% | Potency [9] | Potency [10] | outcome [11] | Potency [12] | Potency [13] | outcome [18] | Potency [14] | Potency [15] | Potency [16] | Potency [17]

Nc1ccc(Br)cc1
inactive: outcome [1] | Potency [2] | Potency [3] | outcome [4] | Potency [5] | outcome [6] | outcome [7] | max response [8] -1.58% and -21.4% | Potency [9] | Potency [10] | outcome [11] | Potency [12] | Potency [13] | outcome [18] | Potency [14] | Potency [15] | Potency [16] | Potency [17]

C[C@]12CC[C@H]3[C@@H](CC[C@@]45O[C@@H]4C(O)=C(C#N)C[C@]35C)[C@@H]1CC[C@@H]2O
inactive: outcome [1] | Potency [2] | Potency [3] | outcome [4] | Potency [5] | outcome [6] | max response [8] 27.1% and 19.8% | Potency [9] | Potency [10] | outcome [11] | Potency [12] | Potency [13] | outcome [18] | Potency [14] | Potency [15] | Potency [16] | Potency [17]

NCC(O)c1ccc(O)cc1 (stereo not given)
inactive: outcome [1] | Potency [2] | Potency [3] | outcome [4] | Potency [5] | outcome [6] | outcome [7] | max response [8] -6.22% and 3.7% | Potency [9] | Potency [10] | outcome [11] | Potency [12] | Potency [13] | outcome [18] | Potency [14] | Potency [15] | Potency [16] | Potency [17]

COC(=O)c1ccccc1C(=O)OC
-0.694% (inactive) and 10.9% (active): activity change, positive = activation ([19]; at 92.4 µM (top of the series))
inactive: Potency [20] | Potency [2] | Potency [3] | outcome [4] | Potency [5] | outcome [6] | max response [8] -6.01% and 4.81% | Potency [9] | Potency [10] | outcome [11] | Potency [12] | Potency [13] | Potency [14] | Potency [15] | Potency [16] | Potency [17]

— PubChem BioAssay (Tox21)
